# Data from PubChem BioAssay (Tox21).
# “And” between values parts separate entries of the source, which are not always exact repeats. Identical values can stand only once. The source made the active and inactive calls. Entries that show only a call come without a potency. Unless noted, calls come from the whole dose curve; as a rule, active = well fitted curve in the direction sought with a large enough effect in the repeat runs; inconclusive = weak or mixed curves; inactive = no such curve, though single readings can be large; an effect the other way counts as inactive or inconclusive.
# Tests used:
# [1] = qHTS assay for small molecule agonists of the p53 signaling pathway - cell viability (AID 651633; calls by dose curve;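 note: p53RE-bla HCT reporter cells with a stable beta-lactamase p53 reporter; series mostly up to about 83 µM; nearly all actives have a fitted effect of over 30% in size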)
# In short: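 p53RE-bla cells, seeded at 4,000 per well and rested 5 h at 37 C/5% CO2, received compounds in DMSO for 16 h at 37 C. CellTiter-Glo was then added, and luminescence was read after 30 min at room temperature to gauge cytotoxicity.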
# [2] = qHTS assay to test for compound auto fluorescence at 460 nm (blue) in HEK293 cells (AID 720678)
# In short: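 Intrinsic compound fluorescence is recorded in live HEK293 cultures after overnight incubation at 37C, 5% CO2, using excitation 405 nm and emission 460 nm. Values are referenced to triamterene.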
# [3] = qHTS assay to test for compound auto fluorescence at 535 nm (green) in HEK293 cells (AID 720680)
# [4] = qHTS assay to test for compound auto fluorescence at 590 nm (red) in HEK293 cell free culture (AID 720683)
# In short: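 Tox21 10K library compounds were pinned into cell-free DMEM with 10% FBS and fluorescence was read at excitation 540 nm. Activity is expressed as Rose Bengal sodium equivalency.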
# [5] = molecular target: Glucocorticoid receptor (Homo sapiens) (UniProt P04150); test: qHTS assay to identify small molecule agonists of the glucocorticoid receptor (GR) signaling pathway (AID 720691; active = well fitted activation curve with a large enough effect in the signal ratio in the repeat runs, not every such curve was filed as active; inconclusive = weak or mixed curves, or effect the other way; inactive = no such curve, though single readings can be large or run the other way; the % refers to the signal ratio)
# In short: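 Reporter read-out: fluorescence intensity following 2 h room-temperature LiveBLAzer B/G FRET substrate loading. Prior step: GR-bla HeLa cells held 4 h, then treated 18 h at 37 C.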
# [6] = molecular target: Glucocorticoid receptor (Homo sapiens) (UniProt P04150); test: qHTS assay to identify small molecule antagonists of the glucocorticoid receptor (GR) signaling pathway (AID 720692; active = well fitted inhibition curve with a large enough effect in the signal ratio in the repeat runs, not every such curve was filed as active; inconclusive = weak or mixed curves, or effect the other way; inactive = no such curve, though single readings can be large or run the other way; the % refers to the signal ratio)
# In short: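 Dexamethasone (5 nM final) stimulated a stably integrated GRE-beta-lactamase reporter in HeLa cells during 18 h co-incubation with compounds; signal was quantified as fluorescence intensity of B/G FRET substrate after 2 h.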
# [7] = qHTS assay to identify small molecule antagonists of the glucocorticoid receptor (GR) signaling pathway - cell viability counter screen (AID 720693); note: nearly all actives have a fitted effect of over 55% in size
# [8] = qHTS assay for identifying genotoxic compounds that show differential cytotoxicity against isogenic chicken DT40 cell lines with known DNA damage response pathways - Rad54/Ku70 mutant cell line (AID 743015); note: nearly all actives have a fitted effect of over 60% in size
# [9] = qHTS assay to identify small molecule antagonists of the androgen receptor (AR) signaling pathway using the MDA cell line - cell viability counter screen (AID 743041; note: nearly all actives have a fitted effect of over 45% in size)
# In short: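 Viability counter screen run alongside the AR antagonist reporter: cells seeded 5 h before compound, R1881 added, 16 h incubation at 37C without CO2, fluorescent CellTiter-Fluor signal quantified.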
# [10] = qHTS assay to identify small molecule antagonists of the thyroid receptor (TR) signaling pathway - cell viability counter screen (AID 743064); note: nearly all actives have a fitted effect of over 50% in size
# In short: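 In-well cytotoxicity read by CellTiter-Fluor (30 min, 37 C) following 23.5 h exposure of GH3 cells bearing a TRE-luciferase sensor. Compounds were added alongside 1 nM (final) T3 to drive TR transactivation.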
# [11] = qHTS assay to identify small molecule antagonists of the thyroid receptor (TR) signaling pathway (AID 743065); note: nearly all actives have a fitted effect of over 55% in size; note: potency is the fitted concentration of half-maximal effect
# In short: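 GH3.TRE-Luc rat pituitary cells carrying two TR response elements driving luciferase were plated for 4 h, given compound plus 1 nM T3 (final), and incubated 23.5 h at 37 C. ONE-Glo luminescence measured reporter inhibition; CellTiter-Fluor fluorescence tracked cytotoxicity.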
# [12] = tested on: thyroid hormone receptor (rat, GH3 cells); test: qHTS assay to identify small molecule agonists of the thyroid receptor (TR) signaling pathway (AID 743066; calls by dose curve; note: potency is the fitted concentration of half-maximal effect)
# [13] = molecular target: Estrogen receptor (Homo sapiens) (UniProt P03372); test: qHTS assay to identify small molecule antagonists of the estrogen receptor alpha (ER-alpha) signaling pathway (AID 743069; active = well fitted curve in the direction sought with a large enough effect in the signal ratio in the repeat runs, not every such curve was filed as active; inconclusive = weak or mixed curves, or effect the other way; inactive = no such curve, though single readings can be large or run the other way; the % refers to the signal ratio)
# In short: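 Estradiol-stimulated ER-alpha-UAS-bla HEK293 cells, 18 hr compound exposure at 37C. LiveBLAzer B/G substrate, 2 hr RT, fluorescence read.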
# [14] = molecular target: Estrogen receptor (Homo sapiens) (UniProt P03372); test: qHTS assay to identify small molecule agonists of the estrogen receptor alpha (ER-alpha) signaling pathway (AID 743075; calls by dose curve;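 note: HEK293 GripTite cells with ER-alpha and UAS-driven beta-lactamase reporter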; note: potency is the fitted concentration of half-maximal effect)
# [15] = molecular target: Estrogen receptor (Homo sapiens) (UniProt P03372); test: qHTS assay to identify small molecule agonists of the estrogen receptor alpha (ER-alpha) signaling pathway using the BG1 cell line (AID 743079); note: nearly all actives have a fitted effect of over 20% in size; note: potency is the fitted concentration of half-maximal effect
# [16] = qHTS assay to identify small molecule antagonists of the estrogen receptor alpha (ER-alpha) signaling pathway using the BG1 cell line (AID 743080; calls by dose curve;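 note: BG1 cells stimulated with 17beta-estradiol alongside compound; series mostly up to about 70 µM; nearly all actives have a fitted effect of over 25% in size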)
# In short: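 Readout is ONE-Glo luminescence, taken 30 min at room temperature after reagent addition, preceded by a CellTiter-Fluor viability read; BG1-Luc-4E2 cells had received compound and 17beta-estradiol for 21.5 h at 37 C.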
# [17] = molecular target: Nuclear receptor subfamily 1 group I member 2 (Homo sapiens) (UniProt O75469); test: Human pregnane X receptor (PXR) activation by small molecules, qHTS assay (AID 1346985); note: nearly all actives have a fitted effect of over 40% in size
# In short: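 DPX-2 cells (HepG2 co-transfected with a PXR response element and a CYP3A4-promoter luciferase construct) were seeded at 2,000 per well, rested 5 hr at 37C, then exposed to DMSO-dissolved compounds for 24 hr. Activation was read as luciferase luminescence.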
# [18] = qHTS assay for small molecule disruptors of the mitochondrial membrane potential (AID 720635); note: potency is the fitted concentration of half-maximal effect
# In short: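 HepG2 cells (2,000/well) attached overnight at 37C, then took compound for 1 hr at 37C, 5% CO2. Mito-MPS dye was added for 30 min; fluorescence was read at 490/535 nm (monomers) and 540/590 nm (aggregates).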
# [19] = qHTS assay to identify small molecule antagonists of the androgen receptor (AR) signaling pathway - cell viability counter screen (AID 743033; note: nearly all actives have a fitted effect of over 45% in size)
# [20] = qHTS assay for small molecule disruptors of the mitochondrial membrane potential - cell viability (AID 720634; calls by dose curve;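 note: human HepG2 liver cancer cells; series mostly up to about 83 µM; nearly all actives have a fitted effect of over 20% in size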)
# In short: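 Measuring cytotoxicity alongside mitochondrial potential, the screen quantified ATP by luminescence in HepG2 cells after 1 hr compound incubation and a 30 min room-temperature CellTiter-Glo step.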
# Estrogen receptor (Homo sapiens), sequence (P03372 whole entry, looked up): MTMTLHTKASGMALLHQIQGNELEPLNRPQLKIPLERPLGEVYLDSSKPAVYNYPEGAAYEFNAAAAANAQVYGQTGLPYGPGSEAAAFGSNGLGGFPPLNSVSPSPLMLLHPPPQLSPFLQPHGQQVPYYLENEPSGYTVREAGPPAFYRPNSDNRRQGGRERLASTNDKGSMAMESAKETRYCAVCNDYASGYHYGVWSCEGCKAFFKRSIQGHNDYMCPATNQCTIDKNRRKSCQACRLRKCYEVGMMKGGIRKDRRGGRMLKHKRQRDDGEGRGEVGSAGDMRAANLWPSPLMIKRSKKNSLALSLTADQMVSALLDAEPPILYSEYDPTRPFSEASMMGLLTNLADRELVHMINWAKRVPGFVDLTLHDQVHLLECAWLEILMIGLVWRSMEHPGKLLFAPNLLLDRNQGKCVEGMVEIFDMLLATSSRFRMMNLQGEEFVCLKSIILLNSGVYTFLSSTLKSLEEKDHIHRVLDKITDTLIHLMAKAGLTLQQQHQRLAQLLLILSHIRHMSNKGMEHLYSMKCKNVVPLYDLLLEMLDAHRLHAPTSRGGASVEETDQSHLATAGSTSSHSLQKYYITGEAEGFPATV
# Glucocorticoid receptor (Homo sapiens), sequence (P04150 whole entry, looked up): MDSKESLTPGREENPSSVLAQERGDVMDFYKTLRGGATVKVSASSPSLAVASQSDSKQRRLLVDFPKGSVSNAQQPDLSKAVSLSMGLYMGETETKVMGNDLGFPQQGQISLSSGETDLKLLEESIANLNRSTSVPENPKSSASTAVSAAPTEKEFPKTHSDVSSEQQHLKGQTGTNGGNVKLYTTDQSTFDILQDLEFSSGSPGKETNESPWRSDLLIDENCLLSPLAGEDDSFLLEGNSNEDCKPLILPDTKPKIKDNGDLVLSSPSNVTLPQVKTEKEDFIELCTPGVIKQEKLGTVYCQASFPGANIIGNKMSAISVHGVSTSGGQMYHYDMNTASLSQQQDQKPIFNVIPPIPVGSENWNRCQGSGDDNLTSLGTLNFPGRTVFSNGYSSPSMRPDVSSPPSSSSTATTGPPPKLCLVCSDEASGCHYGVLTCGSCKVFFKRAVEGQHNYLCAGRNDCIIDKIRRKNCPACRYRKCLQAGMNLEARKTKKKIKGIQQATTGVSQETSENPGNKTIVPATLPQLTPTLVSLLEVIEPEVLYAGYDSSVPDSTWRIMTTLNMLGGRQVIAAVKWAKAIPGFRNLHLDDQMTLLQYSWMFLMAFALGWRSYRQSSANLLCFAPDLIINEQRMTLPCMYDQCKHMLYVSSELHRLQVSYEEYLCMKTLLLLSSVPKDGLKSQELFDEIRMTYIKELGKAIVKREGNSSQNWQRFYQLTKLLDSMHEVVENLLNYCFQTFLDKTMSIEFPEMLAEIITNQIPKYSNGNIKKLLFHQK
Compound,Potency [1],Potency [2],Potency [3],outcome [4],Potency [5],Potency [6],Potency [7],Potency [8],Potency [9],Potency [10],Potency [11],Potency [12],Potency [13],Potency [14],Potency [15],Potency [16],Potency [17],Potency [18],Potency [19],Potency [20]
CC(N)Cc1ccc(O)cc1 (stereo not given),inactive,inactive,inactive,inactive,inactive,inactive,inactive,inactive,inactive,inactive,inactive,inactive,inactive,inactive,inactive,inactive,inactive,,,
C[C@]12C=CC(=O)C=C1CC[C@@H]1[C@@H]2CC[C@]2(C)OC(=O)CC[C@@H]12,inactive,inactive,inactive,inactive,,,,inactive,inactive,,inactive,inactive,,21.3 µM [inconclusive] (active),5.31 µM (active),inactive,inactive,inactive,inactive,
CN[C@H]1C[C@@H](N)[C@H](O)[C@@H](O[C@@H]2O[C@H](CO)[C@H](O)[C@@H]3OC4(O[C@H]23)O[C@H](C(N)CO)[C@H](O)[C@H](O)[C@H]4O)[C@@H]1O (stereo not given in full),inactive,inactive,inactive,inactive,,,inactive,inactive,inactive,inactive,11.9 µM (active),inactive,inactive,inactive,inactive,,inactive,,inactive,inactive
CC(=O)OCC(=O)[C@H]1CC[C@H]2[C@@H]3CC[C@H]4C[C@H](O)CC[C@]4(C)[C@H]3C(=O)C[C@]12C,inactive,inactive,inactive,inactive,inactive,inactive,inactive,inactive,inactive,inactive,inactive,inactive,inactive,inactive,inactive,inactive,inactive,inactive,,inactive
C[C@@H](Cc1ccccc1)N(C)C,inactive,,,inactive,,,inactive,inactive,inactive,inactive,inactive,inactive,,,,,inactive,inactive,inactive,inactive
c1ccccc1,inactive,inactive,inactive,inactive,inactive,inactive,inactive,inactive,inactive,inactive,inactive,inactive,inactive,inactive,inactive,inactive,,,,inactive
COc1ccc2c3c1O[C@H]1[C@@H](O)C=C[C@H]4[C@@H](C2)NCC[C@@]341,,inactive,inactive,inactive,inactive,inactive,,inactive,inactive,inactive,inactive,inactive,inactive,inactive,inactive,inactive,inactive,inactive,,inactive
C=CCN(C1=NCCN1)c1c(Cl)cccc1Cl,,inactive,inactive,inactive,inactive,inactive,inactive,inactive,,inactive,inactive,inactive,inactive,inactive,11.9 µM (active),inactive,inactive,inactive,inactive,inactive
Oc1c(Cl)cc(Cl)cc1Cl,,inactive,inactive,inactive,,,,,,,inactive,inactive,,,,,,17 µM (active) and 48.6 µM (active),,
O=C(C[C@@H]1NCCC[C@H]1O)Cn1cnc2cc(Br)c(Cl)cc2c1=O,inactive,inactive,inactive,,inactive,inactive,inactive,inactive,,,,inactive,inactive,inactive,inactive,inactive,inactive,,,
COC1=CC=C2[C@H]3Cc4ccc(OC)c5c4[C@@]2(CCN3C)[C@H]1O5,inactive,,inactive,inactive,inactive,inactive,inactive,inactive,inactive,inactive,inactive,inactive,inactive,inactive,inactive,inactive,inactive,inactive,inactive,inactive
CCC(=O)O[C@]1(c2ccccc2)CCN(C)C[C@H]1C,,inactive,inactive,inactive,,,,,,,inactive,inactive,inactive,inactive,inactive,inactive,inactive,inactive,inactive,
CCNC(C)Cc1cccc(C(F)(F)F)c1 (stereo not given),inactive,,inactive,inactive,inactive,inactive,inactive,,inactive,inactive,inactive,inactive,inactive,inactive,inactive,inactive,inactive,,inactive,inactive
C=C[C@H]1CN2CC[C@H]1C[C@@H]2[C@@H](O)c1ccnc2ccccc12,,inactive,inactive,,inactive,inactive,inactive,,inactive,inactive,inactive,inactive,,,,,inactive,8.41 µM (active),,
OC(c1ccccc1)(c1ccccc1)C1CN2CCC1CC2 (stereo not given),,inactive,,inactive,inactive,inactive,inactive,,inactive,,29.8 µM (active),inactive,inactive,inactive,inactive,inactive,inactive,,inactive,inactive
COc1ccc(OC)c([C@@H](O)[C@H](C)N)c1,,,inactive,inactive,inactive,inactive,inactive,inactive,inactive,inactive,inactive,29.8 µM (active),inactive,inactive,inactive,inactive,inactive,inactive,inactive,
